Consider 16 compounds from PubChem BioAssay (Tox21).

Several values for one entry are separate records, joined by “and”; a condition that tells them apart may be missing. Identical values can stand only once. Values without a mark were called inactive. Activity calls are given as the source filed them. Calls follow the shape of the full dose curve.
% is scaled to controls: 0 for no effect and ±100 for the full control effect; potency is read from the fitted curve at half-maximal effect.

For the test, the target named is Estrogen receptor (Homo sapiens) (UniProt P03372). The test can be described thus: qHTS assay to identify small molecule agonists of the estrogen receptor alpha (ER-alpha) signaling pathway (AID 743075).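 Also: HEK293 GripTite cells with ER-alpha and UAS-driven beta-lactamase reporter.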 Conditions: HEK293 ER-alpha-UAS-bla, beta-lactamase FRET ratio, 18 h; series mostly up to 70.1 µM; activation: at the top concentration. (In general: In qHTS, concentration-response curves come from the screen itself.)
Chain of Estrogen receptor (Homo sapiens) (P03372 whole entry, looked up): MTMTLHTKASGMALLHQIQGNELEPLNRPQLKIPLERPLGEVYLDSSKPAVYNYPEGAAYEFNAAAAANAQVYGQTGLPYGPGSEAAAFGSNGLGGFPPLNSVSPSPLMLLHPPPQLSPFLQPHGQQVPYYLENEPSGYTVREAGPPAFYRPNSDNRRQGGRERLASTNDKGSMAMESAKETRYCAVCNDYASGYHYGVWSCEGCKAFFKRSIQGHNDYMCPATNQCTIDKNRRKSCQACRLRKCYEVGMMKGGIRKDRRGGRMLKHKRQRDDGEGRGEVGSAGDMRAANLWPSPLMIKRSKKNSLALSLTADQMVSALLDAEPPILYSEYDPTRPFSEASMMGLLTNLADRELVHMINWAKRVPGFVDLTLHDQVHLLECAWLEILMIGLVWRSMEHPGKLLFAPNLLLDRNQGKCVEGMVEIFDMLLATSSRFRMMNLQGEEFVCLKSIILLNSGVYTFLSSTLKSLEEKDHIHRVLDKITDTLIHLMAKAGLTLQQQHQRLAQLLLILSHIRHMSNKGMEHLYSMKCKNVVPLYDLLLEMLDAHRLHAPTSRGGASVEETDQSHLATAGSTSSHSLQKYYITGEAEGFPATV
`O=C(O)/C=C/C(=O)Nc1ccc(S(=O)(=O)Nc2nccs2)cc1`: the “activation” value was 3.62%.

With `C[C@H](O)CN(C)C`, the “activation” value is 7.85%.

Consider `O=C1CC[C@@H](C(=O)N[C@H]2C[C@@H]2c2ccccc2)N1`, for which the “activation” value is 1.21%.

Consider `NC[C@H]1O[C@H](O[C@H]2[C@H](O)[C@@H](O[C@H]3O[C@H](CO)[C@@H](O)[C@H](N)[C@H]3O)[C@H](N)C[C@@H]2N)[C@H](N)C[C@@H]1O`, for which the “activation” value is -0.603% [at 32.9 µM].

With `CC(C)Cc1ccc([C@H](C)C(=O)O)cc1`, the “activation” value was -2.2%.

Turning to `O=P(O)(O)C(O)(Cn1ccnc1)P(=O)(O)O`, the “activation” value is -0.373%.

In the case of `NCC(O)CC(=O)O` (stereo unspecified), the “activation” value is 2.39%.

On to `CCCOC(=O)c1ccc(O)cc1`, for which the Potency is 26.8 µM [activator] (active) and 24.5 µM [inconclusive] (active).

For the compound `CC12CCC(C[N+](C)(CCC[N+](C)(C)C)C1)C2(C)C` (stereo unspecified), the “activation” value is 2.19%.

Take `COc1ccc(/C=N/NC(=O)c2ccncc2)c(C(=O)O)c1OC`: the “activation” value is -0.601%.

As for `O=C1[O][Bi][O]c2ccccc21`, the “activation” value is 3.81%.

With `CC(=NCc1ccccc1)c1ccccc1O`, the “activation” value was 1.84%.

For `C[C@H](NCCc1ccc(O)cc1)[C@H](O)c1ccc(O)cc1`, the “activation” value is 2.29%.

In the case of `CCCCCCCCCCCCCC(=O)OCC(COP(=O)([O-])OCC[N+](C)(C)C)OC(=O)CCCCCCCCCCCCC` (stereo unspecified), the “activation” value is -1.45%.

As to `CC(C)(COP(=O)(O)OP(=O)(O)OC[C@H]1O[C@@H](n2cnc3c(N)ncnc32)[C@H](O)[C@@H]1OP(=O)(O)O)C(O)C(=O)NCCC(=O)NCCS` (stereo partly specified), the “activation” value was 11.3%.

As for `CC(C)(C)C(=O)OCC(=O)[C@H]1CC[C@H]2[C@@H]3CCC4=CC(=O)CC[C@]4(C)[C@H]3CC[C@]12C`, the “activation” value is -0.973%.
